This is a sample that favours compounds with a hit; in the whole collection about 9.6% have one here.
PostGolgi yeast – growth inhibition of a yeast mutant, post-Golgi transport screen | post-Golgi transport phenotypic cell assay | inhibition, % at 10 µM | 98,000 compounds, 0.9% hits | AID 739;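 further: yeast cells grown in 1536-well plates; yeast grown about 18 h at 30C before absorbance read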
hDAT+cocaine – changed human dopamine transporter uptake under cocaine IC80 | B-score at 10 µM | Q01959 | 110,000 compounds, 1.3% hits | LLC-PK1 hDAT cells, [14C]-dopamine uptake with cocaine IC80; actives deviate in either direction;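 active means Z score or B-score, a plate-position-corrected score, falls beyond the plate's 99.7% confidence bounds, in either direction; inactive means both scores lie inside the 99.7% bounds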;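 further: scored against the spread of the other compound wells on the same plate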
Target sequence (Q01959 whole entry, looked up): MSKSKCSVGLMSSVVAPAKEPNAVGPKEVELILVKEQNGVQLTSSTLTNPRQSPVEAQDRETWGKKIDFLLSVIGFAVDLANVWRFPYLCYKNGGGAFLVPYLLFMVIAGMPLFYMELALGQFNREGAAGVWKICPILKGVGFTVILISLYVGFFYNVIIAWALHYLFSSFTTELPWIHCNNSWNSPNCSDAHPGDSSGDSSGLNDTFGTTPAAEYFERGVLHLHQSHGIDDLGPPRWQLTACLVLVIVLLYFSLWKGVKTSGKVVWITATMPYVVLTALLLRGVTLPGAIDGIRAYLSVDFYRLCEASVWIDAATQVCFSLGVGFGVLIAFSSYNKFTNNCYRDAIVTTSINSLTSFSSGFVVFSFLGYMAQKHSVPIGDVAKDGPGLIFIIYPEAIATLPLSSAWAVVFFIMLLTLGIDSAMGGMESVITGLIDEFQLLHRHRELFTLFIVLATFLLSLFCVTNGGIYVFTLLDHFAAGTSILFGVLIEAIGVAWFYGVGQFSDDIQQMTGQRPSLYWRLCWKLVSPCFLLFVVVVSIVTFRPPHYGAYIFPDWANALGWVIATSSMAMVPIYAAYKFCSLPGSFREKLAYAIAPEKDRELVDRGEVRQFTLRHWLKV
PostGolgi ctrl – yeast control strain growth, post-Golgi counter-screen. efflux-deficient yeast background strain, growth absorbance A615, 16 h. inhibition, % at 10 µM. 98,000 compounds, 5% hits. AID 738
PLAP activator – human PLAP activation | purified PLAP enzyme, luminescent substrate read-out; active compounds read high | activation fold at 20 µM | 96,000 compounds, 1.2% hits; in the data active means activation fold above about 2
Cav32 inh – human Cav3.2 channel inhibition, primary screen. O95180. AID 449739. B-score at 10 µM. 100,000 compounds, 4% hits. Cav3.2-expressing cells, Fluo-4 calcium fluorescence FDSS; active compounds read low;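 active means single-dose well whose peak fluorescence ratio is a statistical outlier from its plate by either plate-standardised score or position-corrected B-score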
Starred values were filed as active, the others as inactive; . = no result shown; ! = not active in a repeat. Unless noted, no stated cut-off is given here; in the data, active means inhibition above about 30%; inactive means the rest.

SMILES	PostGolgi yeast	hDAT+cocaine	PostGolgi ctrl	PLAP activator	Cav32 inh
CNC(=O)CN(c1cc(C)ccc1C)S(C)(=O)=O	-6	-0.041	10	0.9	0.43
COC(=O)Cc1cc(=O)[nH]c(/N=C(\N)Nc2ccc(C)cc2)n1	0	-0.11	-3	2.1*	0.26
COc1ccccc1NC(=O)CSc1nnnn1-c1ccc(C)cc1	.	0.46	.	.	-2.6
CCCC1=C(C(=O)OCC)C(c2c(C)nn(-c3ccccc3)c2Cl)C(C#N)=C(N)O1 (stereo not given)	-4	1.1	23	1.4	-5*
CC(O)c1ccc2c(c1)OCCOCCN(C)CCOCCO2 (stereo not given)	4	-0.41	5	1.2	0.12
O=C(NCCN1CCCC1)c1ccc(CS(=O)(=O)c2c(Cl)cccc2Cl)o1	2	-0.061	2	1	-0.099
Cc1nnc(NC(=O)c2ccc(S(=O)(=O)N(C)Cc3ccccc3)cc2)o1	0	-0.4	11	1.6	0.41
c1ccc(-c2csc(N3CCN(c4ccccn4)CC3)n2)cc1	-3	-0.34	41*	0.9	-0.57
O=C1C(NS(=O)(=O)c2cccs2)=C(N2CCN(c3ccccc3)CC2)C(=O)c2ccccc21	17	0.49	57*	1.3	1
O=C(CCCn1c(=S)[nH]c2cc3c(cc2c1=O)OCO3)N1CCN(c2ccccn2)CC1	11	0.37	18	1.3	1.4
CN(CC(=O)Nc1ccccc1Br)Cc1nc2ccccc2c(=O)[nH]1	8	0.35	22	2.4*	.
COc1ccc(C(c2nnnn2Cc2cccs2)N2CCN(c3ccccc3F)CC2)cc1 (stereo not given)	-2	1.7	18	1.3	-3.4*
Cc1cccc(CN2CCC(C(N)=O)CC2)c1	13	-0.87	1	0.8	1.1
CCOc1ccc2c(c1)c(C(C)=O)c(C)n2-c1ccccc1	-2	-0.028	41*	0.8	-0.022
C=C(C)COc1ccc(-c2[nH]ncc2Oc2ccccc2OC)c(O)c1	12	0.0089	10	2*	-1.2
O=C(O)C1C2C=CC(C2)C1C(=O)NC1CCN(Cc2ccccc2)CC1 (stereo not given)	-3	-0.21	3	1.3	.
Cc1ccc(C)c(N2CCN(C(=O)Cc3cn(C)c4ccccc34)CC2)c1	-1	2.1	15	1.3	-5.4*
CC(=O)OCCCNc1cc(Sc2nc3ccccc3s2)c2nonc2c1[N+](=O)[O-]	-2	-0.61	43*	1	1.1
COc1ccc(CN2CC(C(=O)NCCc3ccc(C)cc3)CC2=O)cc1 (stereo not given)	-4	-0.74	9	1.1	0.032
CC(C)Cc1nnc(NS(C)(=O)=O)s1	0	-7.8*	-2	1.1	-0.27
CCNC(=S)NNC(=O)c1cc(-c2cc(C)ccc2C)nc2ccccc12	-2	0.61	2	1.8	-1.1
CC(=O)Nc1ccccc1C(=O)N1CC2(C)CC1CC(C)(C)C2 (stereo not given)	-7	0.37	6	1	0.55
CC1=CCC(C(=O)O)(C(=O)N/N=C/c2cccs2)C(c2ccc([N+](=O)[O-])cc2)C1 (stereo not given)	1	0.53	65*	1.3	0.76
COC(=O)CCCCCc1ccc(C(C)=O)s1	6	0.45	8	1.1	-0.42
CCOC(=O)COc1ccc2c(c1)C(=O)CC(C)(c1cccnc1)O2 (stereo not given)	4	0.33	42*	1.2	0.2
SMILES	PostGolgi yeast	hDAT+cocaine	PostGolgi ctrl	PLAP activator	Cav32 inh
COc1ccc(OCCSc2n[nH]c(N)n2)cc1	-1	-0.16	2	2.6*	-0.15
COc1ccc(C(=O)Nn2c(SCC(=O)NCc3ccccc3)nc3ccccc3c2=O)cc1	-1	-0.23	6	1.1	-0.029
COc1ccc(OC)c(/C(O)=C/C(=O)C(=O)Nc2cc(C)ccc2OC)c1	-6	0.095	12	0.9	-5.6*
Cc1ccc2c(c1)NC(=O)C(CC(=O)N(C)Cc1ccccc1)O2 (stereo not given)	9	-0.056	-2	1.1	-1.4
CCOC(=O)c1c(NC(=O)CCN2CCOCC2)sc2c1CC(C)(C)OC2	-27	2.8*	1	1.5	0.29
CCOc1cc2c3c(c1)C1(Nc4ccccc4S1)C(=O)N3C(C)(C)CC2C (stereo not given)	-5	0.13	37*	1.7	-4.2*
CC1CN(C2CCN(C(=O)COc3ccc(Cl)cc3)CC2)CC(C)O1 (stereo not given)	-1	-0.74	18	1.2	0.36
Cc1ccccc1NC(=S)NC(=O)CCc1ccccc1	2	1.9	4	0.6	-4*
Cc1nn(C)cc1C(C(=O)NC1CCCCC1)N(C(=O)Cc1cccs1)c1ccc(C(C)C)cc1 (stereo not given)	7	2	4	1.3	-5.3*
O=C(c1ccco1)N1CCN(C(=O)N2c3ccccc3Sc3ccccc32)CC1	-3	-0.46	44*	1.5	-2.4
Cc1nc(Nc2ccc(F)cc2)[nH]c(=O)c1CCC(C)C	3	-0.89	32*	.	-5.6*
OCCn1c(SCCOc2ccccc2F)nc2ccccc21	5	0.016	41*	0.8	-1.2
COc1ccc(-c2cc(C3CC3)nc3sc(C#N)c(N)c23)cc1	6	0.89	63*	1.5	0.29
Cc1ccc(S(=O)(=O)c2c(C)nn(C(C)(C)C)c2OC(=O)c2ccco2)cc1	7	-0.014	16	1.2	.
C/C(=C\C(=O)c1ccccc1)NNc1nc2ccccc2s1	-26	1.3	13	1.4	-3
O=C(C1CC(c2cccc(Br)c2)=NO1)N1CCc2ccccc2C1 (stereo not given)	-1	0.0083	15	1.1	-4.4*
Cc1ccc(/C=C2\SC(=S)N(c3c(C)n(C)n(-c4ccccc4)c3=O)C2=O)cc1	2	2.8	10	1.7	-5*
CC1(C)N([O-])C2=C(c3ccccc3C2=O)[N+](=O)C1(C)C	-1	0.11	-9	0.8	0.038
CCSc1nnc(NC(=O)Cc2ccc(OC)c(S(=O)(=O)N3CCOCC3)c2)s1	-3	-0.43	-1	1.1	0.01
Cc1ccc(OCc2nc(-c3ccccn3)no2)c(Br)c1	-5	1.4	34*	1.6	-2.9
CCCCN(C)C(=O)C1CCC(=O)N(c2cc(OC)c(OC)c(OC)c2)C1c1ccc(OC)cc1 (stereo not given)	0	-8.4*	0	.	1.1
CCOC(=O)C1CCCN(c2c(C(=O)c3ccccc3)cnc3ccc(OC)cc23)C1 (stereo not given)	.	-0.32	.	.	-6.8*
Brc1ccc2c(c1)OCCOCCOc1cc(Br)ccc1OCCOCCOCCO2	0	-0.46	68*	1.4	-3.5
N#Cc1cccc(-n2c(-c3ccccc3)nnc2-c2ccccc2)c1C#N	4	-0.15	24	0.8	-0.97
CCOc1ccc2ccccc2c1C(=O)Nc1cc(=O)n(C)c(=O)n1C	3	1.3	11	.	0.58
O=C1CCSc2ccc(Cl)cc2N1Cc1cccc(Cl)c1	-13	1.3	41*	1	-3.4
COC(=O)c1cccc(C(=O)Nc2ccc(F)cc2)n1	-14	0.6	32*	0.9	0.15
